Sampled rows, rich in hits. Any-hit rate of the full collection: about 5.5%.
Sfp PPTase inh: inhibitors of Bacillus subtilis Sfp phosphopantetheinyl transferase. Potency, µM, for the others: largest response in the series, negative = inhibition, actives largely listed as inhibitors. AID 1490. Biochemical Sfp PPTase activity, qHTS. 3.5% of 310,000 active. Q9F4F7;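 also: the enzyme is Sfp with the accession as filed and its product quenches rhodamine fluorescence; potency is read from the fitted curve at half-maximal effect; 0% = enzyme reaction without inhibitor and -100% = no enzyme wells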
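Fluorescence-quenching assay: 15 nM Sfp-PPTase preincubated 15 min at room temperature with compound, then 5 uM rhodamine-CoA and 12.5 uM BHQ-2-labelled YbbR peptide added. Fluorescence (ex 525/em 598 nm) read at start and after 30 min; difference gives rate.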
ELG1 repair inh: blocks ELG1-dependent DNA repair in HEK293T cells | HEK293T ELG1-luciferase reporter, luminescence, 16 h; DNA damage induced by 5-fluorouridine | Potency, µM (series often up to 46.1 µM), for inactives: at the top dose activity change, negative = inhibition, hits mostly inhibitors | 2.3% of 330,000 active | AID 504467; also: potency is read from the fitted curve at half-maximal effect; nearly all actives have a fitted effect of over 55% in size
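Luminescence from the luciferase reporter, measured 30 min after ONE-Glo reagent at room temperature, was the read-out. Beforehand, 2,000 cells per well were exposed for 16 hr at 37 °C to 5-fluorouridine together with compound or vehicle.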
FBPA coupling cs: coupling enzyme interference in Giardia aldolase counter-screen | 0.67% of 290,000 active | activity change, negative = inhibition, % at 58.2 µM, hits read low | AID 2472 | coupling enzyme system counterscreen, AmpLite Red fluorescence; in the data active = activity change below about -30%
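Coupling enzymes only (glyceraldehyde-3-phosphate) + compound, at 57.5 uM final, 10 min RT; add substrate/coupling/AmpLite Red mix, 20 min RT; fluorescence ex 525/em 598 nm. Actives flag coupling-system interference.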
Giardia killer: kills Giardia lamblia. Giardia lamblia trophozoite viability. activity change, % at 7.66 µM, hits read low. 0.15% of 340,000 active; in the data active = activity change below about -80%; inconclusive = between about -30% and that limit;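 also: parasites exposed to compound for two days anaerobically before the ATP read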
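Killing of trophozoites was scored by loss of ATP luminescence after a 48 hrs anaerobic exposure to compounds at 37 deg C, using 100 cells per well.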
The depositor's hits bear a star; ? = inconclusive; nt = no result shown. Unless noted, calls follow the shape of the dose curve; as a rule, active = well fitted curve in the direction sought with a large enough effect; inconclusive = small, poorly fitted or top-dose-only effect, or another doubt; inactive = no such curve, though single readings can be large; an effect the other way counts as inactive or inconclusive. Unless noted, % is scaled to controls: 0 for no effect and ±100 for the full control effect.

SMILES	Sfp PPTase inh	ELG1 repair inh	FBPA coupling cs	Giardia killer
CN(C)CCN(C(=O)c1ccc2ccccc2c1)c1nc2cc3c(cc2s1)OCCO3	79.4µM*	?	nt	13.3
O=C(NNS(=O)(=O)c1ccc([N+](=O)[O-])cc1)C(=O)Nc1cccc(C(=O)O)c1	39.8µM*	23.0%	-2.7	-12.0
COc1ccc(NC(=O)CCCn2c(=O)c3sccc3n(Cc3ccc(C)cc3)c2=O)cc1	-7.2%	?	-2.3	-5.5
O=S(=O)(c1ccccc1)N1CCN(CCO)CC1	-3.4%	16.8%	1.5	10.2
Cc1c(C(=O)N2CCCC2)oc2c1-c1nn(CC(=O)NCCCOC(C)C)cc1CC2	7.4%	?	nt	-2.8
CCCc1cc2c(=O)c(-c3ccc4c(c3)OCCO4)coc2cc1OS(C)(=O)=O	-1.4%	?	-2.7	1.9
NC(=S)N/N=C/c1ccc(-c2ccc(Cl)c(Cl)c2)o1	44.7µM*	?	2.2	16.2
O=C(Nc1ccc(N2CCOCC2)cc1)Nc1ccc2nc(-c3ccco3)c(-c3ccco3)nc2c1	10µM*	6.51µM*	-11.2	7.3
COC1CCN(Cc2cn(Cc3ccccc3)nc2-c2cc3ccccc3o2)CC1	7.3%	20.6µM*	0.6	1.7
Cc1ncc([N+](=O)[O-])n1CCOC(=O)Nc1ccc(Cl)c(Cl)c1	?	1.4%	-6.1	-89.7*
COc1cc(C(=O)NCC2(c3ccccc3)CCCC2)cc(OC)c1OC	3.4%	?	2.5	-10.1
CC(=O)Nc1ccc2nc3ccccc3nc2c1	-16.7%	?	-33.2*	5.1
Cc1ccc(NC(=O)c2cc(N3C(=O)C=CC3=O)ccc2Cl)cc1C	14.1µM*	?	6.2	-11.2
COCCNC(=O)CCc1ccc(S(=O)(=O)Nc2ccc(C)cc2)cc1	79.4µM*	-1.3%	-1.4	-10.0
COc1ccc(-c2noc(CCC(=O)NC3CCCCC3)n2)cc1	17.6%	2.8%	-0.2	-0.5
C=CC[C@H](CC(=O)N[C@H](CO)Cc1ccccc1)C(=O)N[C@H](COC(=O)[C@@H](CC=C)Cc1ccc(F)cc1)Cc1c[nH]c2ccccc12	nt	nt	nt	14.6
O=C(CCl)N1CCN(S(=O)(=O)c2ccc3c(c2)OCCCO3)CC1	nt	18.3µM*	nt	15.2
Nc1cc(=O)[nH]c(=O)n1-c1ccc(Cl)cc1	6.3%	1.4%	-0.6	9.0
Brc1ccc(-c2csc(NC3=NCCCCC3)n2)cc1	0.5%	?	1.2	-20.9
Oc1ccc(N=Cc2ccc(O)c(O)c2)cc1	44.7µM*	-18.2%	-46.5*	-0.6
Cc1ccc2nc(COC(=O)c3cnccn3)cc(=O)n2c1	nt	25.7%	nt	21.4
Cc1ccc(S(=O)(=O)CCC(=O)Nc2cccc(S(=O)(=O)N3CCCCCC3)c2)cc1	nt	4.7%	nt	-16.3
CCCn1nc(C(=O)NCC2COc3ccccc3O2)c2ccccc2c1=O (stereo not given)	nt	20.6µM*	nt	-19.1
Cc1ccc(-c2c(C(=O)N/N=C/c3cccc(Cl)c3)nnn2-c2nonc2N)cc1	8.5%	-2.3%	-35.5*	-11.2
CCN(C(=O)c1cnc(NC(C)C)cc1C(F)(F)F)c1ccc(Cl)cc1	3.5%	18.3µM*	-3.9	-2.4
SMILES	Sfp PPTase inh	ELG1 repair inh	FBPA coupling cs	Giardia killer
Cc1sc2nc(CN3CCOCC3)nc(NCCc3ccccc3)c2c1C	2.6%	?	-3.0	-1.3
O=C(N/N=C/c1ccc([N+](=O)[O-])o1)c1cc2ccccc2o1	7.2%	?	0.2	-96.2*
COc1cc(NC(=O)CN(C)Cc2ccc(OC(F)F)cc2)c(C)cc1[N+](=O)[O-]	?	?	0.8	12.0
O=C(/C(=C/c1ccc(Cl)cc1)c1nc2ccccc2[nH]1)c1cccs1	-1.0%	7.31µM*	-0.7	-22.2
Cc1nc(-c2ccc(C(=O)Nc3cccc(Br)c3)cc2)cs1	50.1µM*	?	-2.0	-20.1
O=S(=O)(Nc1nc2ccccc2nc1NCc1ccco1)c1ccc(F)cc1	21.6%	14.6µM*	0.2	-2.4
CN(C)CCCN=Cc1c(-c2ccccc2)[nH]n(-c2nc3ccccc3s2)c1=O	50.1µM*	-3.2%	2.0	10.0
Cc1snnc1C(=O)NC(=S)Nc1ccccc1	39.8µM*	-0.1%	0.0	-4.6
S=C(c1nc2ccccc2[nH]1)N1CCOCC1	25.1µM*	10.6%	0.6	2.1
CCN(C(=O)CSc1nnc(-c2c[nH]c3ccccc23)n1C1CC1)C1CCS(=O)(=O)C1 (stereo not given)	nt	15.2%	nt	6.6
O=C(c1ccco1)N1CCN(C(c2ccc(Cl)cc2)c2nnnn2CC2CCCO2)CC1 (stereo not given)	56.2µM*	14.4%	-0.5	1.8
O=C(NCCCN1CCOCC1)C1CCN(S(=O)(=O)c2cccc(C(F)(F)F)c2)CC1	nt	0.0%	nt	2.0
[O-]/[N+](=C\c1ccccc1)[C@@H]1CCCC[C@@H]1/[N+]([O-])=C/c1ccccc1	-22.0%	-0.1%	-1.1	6.1
NC1=NCCCC1	-13.5%	nt	-2.1	nt
Oc1ccc(NCc2ccc(OCc3ccccc3)cc2)cc1	56.2µM*	?	-10.3	-13.8
CCOC(=O)c1sc(NC(=O)c2ccc(S(=O)(=O)N3CCCCCC3)cc2)nc1-c1ccccc1	-16.2%	13µM*	2.3	2.4
CCOC(=O)C1=C(C)Nc2ccccc2N=C1NC(=O)C1CCN(C(=O)c2ccccc2C)CC1	nt	?	nt	-0.6
Cc1cn([C@@H](CCCCNC(=O)OC(C)(C)C)C(=O)NCCCCCCCCCCC(=O)N2CCN(C(=O)OC(C)(C)C)CC2)nn1	nt	?	nt	2.2
CCOc1ccccc1NC(=O)C1CCCCN1S(=O)(=O)c1ccccc1 (stereo not given)	nt	20.6µM*	nt	-9.0
Cc1ccc(C)c(S(=O)(=O)c2c(N)n(/N=C/c3ccco3)c3nc4ccccc4nc23)c1	50.1µM*	-16.4%	-13.6	8.1
CCn1c(SCc2ccc(C(=O)OC)o2)nc2sc3c(c2c1=O)CCCC3	35.5µM*	7.9%	-1.5	6.9
COc1ccc(N(C)S(=O)(=O)c2cccc(C(=O)Nc3ccc4c(c3)OCCO4)c2)cc1	10.0%	?	-0.3	-1.7
O=C(Nc1ccc(N2CCOCC2)c(S(=O)(=O)Nc2ccc(Cl)cc2)c1)c1cnccn1	5.62µM*	?	-0.4	-19.5
CC(=O)c1ccc(-n2nnnc2SCC(=O)Nc2sc(C)c(C)c2C#N)cc1	50.1µM*	-21.9%	2.1	-25.8
CC1CC(C)CN(CCCNC(=O)c2nn(C)c3c2CS(=O)(=O)c2ccccc2-3)C1 (stereo not given)	5.0%	-2.6%	-0.5	6.3
SMILES	Sfp PPTase inh	ELG1 repair inh	FBPA coupling cs	Giardia killer
CC(C)(C)c1cc[n+](-c2nc([O-])sc2C=O)cc1	25.5%	4.5%	-11.2	1.9
CCOc1ccc(CCN2C(=O)C(=O)N([C@H](CCCN(C)Cc3ccccc3)CNCc3ccccc3)C[C@@H]2C(C)C)cc1	-2.7%	5.5%	7.8	nt
COc1ccc(NS(=O)(=O)c2cc(NC(=O)c3ccc(Cl)cc3)ccc2N2CCOCC2)cc1	nt	9.2µM*	nt	12.0
N#C/C(=C\c1ccc(Sc2ccc(Cl)cc2)o1)c1nc2ccccc2[nH]1	?	?	-5.8	3.2
CCCCC(=O)NNC(=S)NC(=O)c1cccc([N+](=O)[O-])c1	-80.9%	?	-5.1	-3.0
O=C(Nc1ccc(N2CCN(C(=O)c3ccc(Cl)cc3)CC2)cc1)c1ccc(Br)o1	2.1%	20.6µM*	-1.7	1.1
C[C@H]1CN([C@@H](C)CO)C(=O)c2cccc(NC(=O)Nc3ccc(C(F)(F)F)cc3)c2O[C@@H]1CN(C)C(=O)Nc1ccc(F)cc1	nt	?	nt	-25.0
